# Source: PubChem BioAssay (NCATS)
# Where “and” joins values, the source holds several entries; their conditions need not be identical. Equal values may be shown once. A number with no mark means an inactive call. Inconclusive results are not listed. A call without a number means that no potency is given here. Calls of active or inactive are those of the source. Unless noted, calls follow the shape of the dose curve; as a rule, active = well fitted curve in the direction sought with a large enough effect; inconclusive = small, poorly fitted or top-dose-only effect, or another doubt; inactive = no such curve, though single readings can be large; an effect the other way counts as inactive or inconclusive.
# Tests used:
# [1] = qHTS Assay for Identification of Small Molecule Agonists for Hypoxia Response Element Signaling Pathway (AID 914; active = well fitted activation curve with a large enough effect in the signal ratio, with a control signal flat, not every such curve was filed as active; the % refers to the signal ratio); conditions: ME-180 (cervical carcinoma) HRE-bla reporter, beta-lactamase ratio, CoCl2, 17 h; hits give high values
# Outline: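 qHTS titration; ME-180 HRE-bla cells; EC50 CoCl2 co-treatment, 17 h at 37 degrees Celsius; CCF4 dye, ex 405nm, em 460nm and 530nm; %Activity from ratio; AC50.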
# [2] = molecular target: Cytochrome P450 3A4 (Homo sapiens) (UniProt P08684); assay: qHTS Assay for Inhibitors and Substrates of Cytochrome P450 3A4 (AID 884); conditions: recombinant CYP3A4, Luciferin-PPXE luminescence; series mostly up to 57.1 µM; also: nearly all actives have a fitted effect of over 50% in size
# Outline: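 Luminescent readout of luciferin produced by CYP3A4 (20 nM) dealkylation of Luciferin-PPXE, 25 uM (its KM). NADPH-driven reaction ran 60 min at RT after 10 min compound preincubation; data scaled to 57 uM ketoconazole as 100% inhibition.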
# [3] = Cell Viability - LYMP2-001 (AID 921); conditions: LYMP2-001 lymphoblastoid cell viability; series mostly up to 92.2 µM;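 also: cells exposed to compound for 24 h at 37 °C; nearly all actives have a fitted effect of over 70% in size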; also: potency is read from the fitted curve at half-maximal effect
# Outline: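 qHTS, 1536-well; lymphoblastoid cells, 24 hr compound, 37 C; ATP by CellTiter-Glo, 30 min RT; luminescence; Hill-fit AC50.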
# [4] = molecular target: Cytochrome P450 3A4 (Homo sapiens) (UniProt P08684); assay: qHTS Assay for Activators of Cytochrome P450 3A4 (AID 885); conditions: recombinant CYP3A4, Luciferin-PPXE luminescence, 60 min; series mostly up to 57.1 µM; also: nearly all actives have a fitted effect of over 65% in size
# Outline: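 CYP3A4 activity: Luciferin-PPXE O-dealkylation, 25uM substrate, 200mM KPO4, RT throughout. Read-out is luciferase luminescence; higher values reflect activation.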
# [5] = qHTS Assay for Identification of Small Molecule Agonists for Thrombopoietin (TPO) Signaling Pathway (AID 917); conditions: TPO signaling pathway reporter cells, agonist qHTS; series mostly up to 38.5 µM
# Outline: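 Quantitative HTS for pathway activators: compounds were pin-transferred onto IL-3-starved Ba/F3 cells expressing human TPO receptor, TPO was added at its EC50 (26 pM final), and after 24 hrs at 37 C reporter luciferase was measured.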
# [6] = Confirmation and Secondary Assay for Modulators of Hemoglobin Beta Chain Splicing at IVS2 654 locus (AID 910); conditions: HeLa EGFP-654 splicing reporter, GFP fluorescence, 48 h; series mostly up to 46.1 µM;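 also: per-well total GFP intensity by laser scanning cytometry after 2-day treatment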
# Outline: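 HeLa cells stably carrying EGFP interrupted by mutant beta-globin IVS2-654 intron (CMV-driven) were treated with compound for 2 days at 37C; corrected splicing was scored as total peak GFP intensity per well (488 nm excitation, 500-520 nm emission).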
# [7] = qHTS Assay for Identification of Small Molecule Antagonists for Thrombopoietin (TPO) Signaling Pathway (AID 918); conditions: TPO-dependent cell signaling reporter, antagonist mode; also: potency is read from the fitted curve at half-maximal effect; nearly all actives have a fitted effect of over 60% in size
# Outline: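 Antagonist mode at EC50 TPO (26 pM) in IL-3-free medium; murine Ba/F3 cells with human TPO receptor and GPIIb-promoter luciferase, 24 hrs at 37 C before luminescent detection.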
# [8] = molecular target: Cytochrome P450 2C19 (Homo sapiens) (UniProt P33261); assay: qHTS Assay for Inhibitors and Substrates of Cytochrome P450 2C19 (AID 899); conditions: recombinant CYP2C19, luciferin-H EGE luminescence; series mostly up to 57.1 µM; also: nearly all actives have a fitted effect of over 60% in size; also: potency is read from the fitted curve at half-maximal effect
# Outline: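 Human CYP2C19 (5nM) with Luciferin-H EGE at 10uM (its KM) in 50mM KPO4 was preincubated with compound for 10 min at 37C. NADPH regeneration started a 60 min 37C reaction. Luciferin was read by luminescence, normalized to 57uM ketoconazole.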
# Cytochrome P450 3A4 (Homo sapiens), sequence (P08684 whole entry, looked up): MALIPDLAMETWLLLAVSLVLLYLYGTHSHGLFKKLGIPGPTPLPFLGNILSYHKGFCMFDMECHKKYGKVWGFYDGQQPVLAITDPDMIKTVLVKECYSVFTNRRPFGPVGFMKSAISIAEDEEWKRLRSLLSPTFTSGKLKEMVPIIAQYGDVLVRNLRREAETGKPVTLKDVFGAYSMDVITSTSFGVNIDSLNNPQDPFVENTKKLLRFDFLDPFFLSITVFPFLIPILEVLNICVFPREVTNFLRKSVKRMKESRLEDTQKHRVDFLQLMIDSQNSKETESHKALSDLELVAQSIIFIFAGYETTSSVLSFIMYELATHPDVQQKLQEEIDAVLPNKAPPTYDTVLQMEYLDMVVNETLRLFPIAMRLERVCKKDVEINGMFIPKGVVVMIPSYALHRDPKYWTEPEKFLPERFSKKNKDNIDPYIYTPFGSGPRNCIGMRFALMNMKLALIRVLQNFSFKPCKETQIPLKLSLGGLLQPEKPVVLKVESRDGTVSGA
# Cytochrome P450 2C19 (Homo sapiens), sequence (P33261 whole entry, looked up): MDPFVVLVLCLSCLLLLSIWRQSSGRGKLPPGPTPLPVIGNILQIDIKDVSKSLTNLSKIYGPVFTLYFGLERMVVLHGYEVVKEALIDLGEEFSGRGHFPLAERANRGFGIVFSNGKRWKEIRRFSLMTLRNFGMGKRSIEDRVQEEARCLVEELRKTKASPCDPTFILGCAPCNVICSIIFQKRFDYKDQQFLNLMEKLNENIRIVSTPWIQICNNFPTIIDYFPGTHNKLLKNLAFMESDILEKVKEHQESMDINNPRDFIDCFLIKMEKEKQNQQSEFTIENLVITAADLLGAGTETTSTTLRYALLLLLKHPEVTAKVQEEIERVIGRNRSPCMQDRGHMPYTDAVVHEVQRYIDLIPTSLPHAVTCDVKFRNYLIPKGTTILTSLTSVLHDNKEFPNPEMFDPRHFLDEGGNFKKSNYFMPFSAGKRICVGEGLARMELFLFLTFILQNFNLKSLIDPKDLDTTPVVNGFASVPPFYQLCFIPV
smiles,measurement,setting,value
Nc1ccc(CCN2CCN(c3cccc(C(F)(F)F)c3)CC2)cc1,activation,[1],-27.7%
O=[N+]([O-])c1ccccc1,Potency,[2],inactive
same,Potency,[3],inactive
NNC(N)=O,Potency,[2],inactive
same,Potency,[3],inactive
Oc1cc(Cl)c(Cl)cc1Cl,Potency,[2],inactive
same,Potency,[3],inactive
CP(=O)(O)C1=CCNCC1,outcome,[4],inactive
same,Potency,[5],inactive
CCCCCl,Potency,[2],inactive
same,Potency,[3],inactive
C=CCN1CC[C@]23c4c5ccc(O)c4O[C@H]2/C(=N/NC(=O)c2ccccc2)CC[C@@]3(O)[C@H]1C5,outcome,[4],inactive
ClC(Cl)(Cl)Cl,Potency,[2],inactive
same,Potency,[3],inactive
NC(Cc1ccc(N(CCCl)CCCl)cc1)C(=O)O (stereo not drawn),outcome,[4],inactive
same,outcome,[6],inactive
C[C@]12CCC(=O)C[C@@H]1CC[C@@H]1[C@@H]2CC[C@]2(C)[C@@H](O)CC[C@@H]12,outcome,[4],inactive
same,Potency,[3],inactive
NC(=O)CI,outcome,[4],inactive
same,Potency,[7],3.16 µM (active)
O=C/C=C/c1ccccc1,Potency,[2],inactive
same,Potency,[3],inactive
COC1=CC(=O)O[C@@H](/C=C/c2ccccc2)C1,Potency,[2],inactive
same,Potency,[3],inactive
[O]=[Cr](=[O])([OH])[O][Cr](=[O])(=[O])[OH],Potency,[2],inactive
same,Potency,[3],12.6 µM (active) and 6.31 µM (active)
C=CCN=C=S,outcome,[4],inactive
same,Potency,[3],inactive
COc1ccc2c(c1OC)C(=O)OC2C1c2cc3c(cc2CCN1C)OCO3 (stereo not drawn),outcome,[4],inactive
same,outcome,[6],inactive
same,Potency,[3],inactive
C[C@@H](CO)NC(=O)[C@@H]1C=C2c3cccc4[nH]cc(c34)C[C@H]2N(C)C1,outcome,[4],inactive
C[C@H]1CC[C@@H]2[C@@H](C)[C@H]3[C@H](C[C@H]4[C@@H]5CC=C6CC(O[C@@H]7O[C@H](CO)[C@H](O)[C@H](O[C@@H]8O[C@H](CO)[C@@H](O)[C@H](O)[C@H]8O)[C@H]7O[C@H]7O[C@@H](C)[C@H](O)[C@@H](O)[C@H]7O)CC[C@]6(C)[C@H]5CC[C@]34C)N2C1 (stereo partly drawn),Potency,[2],inactive
same,Potency,[3],inactive
N[C@@H](Cn1oc(=O)[nH]c1=O)C(=O)O,outcome,[4],inactive
same,Potency,[5],inactive
ClC=C(Cl)Cl,Potency,[2],inactive
same,Potency,[3],inactive
CCCn1c(=O)c2[nH]c(C3CCCC3)nc2n(CCCOC(=O)c2ccc(S(=O)(=O)F)cc2)c1=O,outcome,[4],inactive
same,Potency,[5],inactive
C[N+]1(C)CCN(c2ccccc2)CC1,outcome,[4],inactive
same,Potency,[5],inactive
NCCCP(=O)(O)O,outcome,[4],inactive
same,activation,[1],-8.81%
same,Potency,[5],inactive
O=CC=O,Potency,[2],inactive
same,Potency,[3],inactive
Clc1ccccc1Cl,Potency,[2],inactive
same,Potency,[3],inactive
O=C(O)C(Cl)(Cl)Cl,Potency,[2],inactive
same,Potency,[3],inactive
O=[N+]([O-])c1ccc2nc(N3CCNCC3)ccc2c1,outcome,[4],inactive
same,Potency,[8],inactive
same,activation,[1],-10.4%
N#CC(C#N)=Cc1cc(O)c(O)c(O)c1,outcome,[4],inactive
[O]=[Cd],Potency,[2],inactive
same,Potency,[3],inactive
CCCCCCCCOC(=O)c1ccccc1C(=O)OCCCCCCCC,Potency,[2],inactive
same,Potency,[3],inactive
CC(C)CCON=O,Potency,[2],inactive
same,Potency,[3],inactive
CC(C)Nc1ccc(Nc2ccccc2)cc1,outcome,[4],inactive
same,Potency,[3],12.6 µM (active)
NC(=O)COc1c(F)cc(SCCNS(=O)(=O)c2ccccc2)cc1F,outcome,[4],inactive
same,Potency,[5],inactive
Cc1[nH]c2ccc(O)cc2c1CCN,outcome,[4],inactive
same,Potency,[8],7.94 µM (active)
same,Potency,[5],inactive
NC(=O)c1cc(N2CC2)c([N+](=O)[O-])cc1[N+](=O)[O-],outcome,[4],inactive
same,Potency,[5],inactive
CN1CCC(c2c[nH]c3ccc(O)cc23)CC1,outcome,[4],inactive
O=C1C2CC=CCC2C(=O)N1SC(Cl)(Cl)Cl (stereo not drawn),outcome,[4],inactive
same,Potency,[3],2 µM (active) and 5.01 µM (active)
N#CCCN,activation,[1],19.4%
C[N+](C)(C)CCOC(=O)CBr,activation,[1],16.2%
CCCN1CCc2cc(O)cc3c2[C@H]1Cc1ccc(O)c(O)c1-3,Potency,[7],10 µM (active)
CN1CCc2cc(O)cc3c2[C@H]1Cc1ccc(O)c(O)c1-3,Potency,[7],10 µM (active)
[Cl-].[Cl-].[Hg+2],Potency,[3],0.794 µM (active)
